High-throughput results deposited in PubChem by National Center for Advancing Translational Sciences (NCATS).
Pf growth 96h: Primary qHTS for delayed death inhibitors of the malarial parasite plastid, 96 hour incubation; Potency, µM (highest dose often 28.7 µM), without a hit: at the highest dose activity change, negative = inhibition, hits mostly inhibitors; 6.9% of 320,000 active; P. falciparum luciferase reporter growth, 96 h
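Delayed-death screen, second-generation endpoint: infected erythrocytes, 2% hematocrit, 0.05% parasitemia final; 96 hours at 37 C, 5% CO2; luciferase detection reagent; luminescence decrease equals reduced growth.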
Pf growth 48h: Primary qHTS for delayed death inhibitors of the malarial parasite plastid, 48 hour incubation | 5.9% of 310,000 active | Potency, µM (doses to about 28.7 µM), inactives show at the top dose activity change, negative = inhibition, hits mostly inhibitors | P. falciparum luciferase growth in erythrocytes, 48 h
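Luciferase-expressing P. falciparum in infected erythrocytes (2% hematocrit, 0.1% parasitemia final) in RPMI 1640/0.5% Albumax were exposed to compound for 48 hours at 37 C, 5% CO2; growth read as luminescence.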
AMA1-RON2 inh: qHTS for Inhibitors of AMA1-RON; Towards Development of Antimalarial Drug Lead: Primary Screen | Plasmodium falciparum AMA1 (3D7) - RON2 peptide interaction | AlphaScreen AMA1-biotinylated RON2 peptide binding | Potency, µM (highest dose often 58.2 µM), for inactives: top-dose activity change, negative = inhibition, actives largely listed as inhibitors | 0.2% of 360,000 active | AID 720542, 2013;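 also: 0% = vehicle wells and -100% = peptide control; nearly all actives have a fitted effect of over 45% in size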
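AMA1 (3D7) with his tag at 25 nM final met compounds first, then biotinylated RON2 peptide at 25 nM; detection used donor plus acceptor beads, 10 µg/mL apiece, read by AlphaScreen after 30 min at room temperature.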
AmpC inh detg: qHTS Inhibitors of AmpC Beta-Lactamase (assay with detergent). P00811. AID 485294, 2010. 0.041% of 370,000 active. Potency, µM (highest dose often 114 µM), for the others: top-dose activity change, negative = inhibition, actives largely listed as inhibitors. AmpC hydrolysis of nitrocefin, absorbance 480 nm, 0.01% Triton;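 also: 0% = no-compound wells and -100% = no-enzyme wells; nearly all actives have a fitted effect of over 25% in size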
Target sequence (P00811 whole entry, looked up): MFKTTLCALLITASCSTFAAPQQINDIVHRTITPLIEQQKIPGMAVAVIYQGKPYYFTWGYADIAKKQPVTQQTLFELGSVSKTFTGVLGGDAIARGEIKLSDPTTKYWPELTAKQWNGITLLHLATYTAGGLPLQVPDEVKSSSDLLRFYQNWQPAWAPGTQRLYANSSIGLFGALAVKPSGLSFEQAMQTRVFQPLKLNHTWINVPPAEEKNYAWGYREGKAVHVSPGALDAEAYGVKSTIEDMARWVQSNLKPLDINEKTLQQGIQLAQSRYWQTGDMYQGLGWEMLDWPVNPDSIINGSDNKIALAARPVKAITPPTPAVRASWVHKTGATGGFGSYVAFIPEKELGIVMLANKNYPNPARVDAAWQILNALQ
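AmpC (5.3 nM in the dispensed reagent) in 20 mM phosphate pH 7.0 with 0.01% (detergent screen) or 0.0001% Triton X-100 was preincubated with compounds for 15 min at room temperature. Nitrocefin was then added from an 800 uM solution, and hydrolysis was followed at 480 nm.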
AmpC no deterg: qHTS Inhibitors of AmpC Beta-Lactamase (assay without detergent) | 0.52% of 330,000 active | P00811 | Potency, µM (titrated, usually from 57.1 µM), inactives show at the highest dose activity change, negative = inhibition, actives largely listed as inhibitors | AID 485341, 2010 | AmpC nitrocefin hydrolysis, absorbance 480 nm, 0.0001% Triton;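 also: plate controls were no compound for no effect and no enzyme for full effect; nearly all actives have a fitted effect of over 20% in size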
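20 mM phosphate pH 7.0 + 0.01% (detergent screen) or 0.0001% Triton X-100; 5.3 nM AmpC reagent; cpd preinc 15 min RT; nitrocefin (800 uM stock) to start; A480 q20 s × 4 min; Activity was normalised to no-enzyme and no-compound control wells.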
HCV inhibitor: qHTS Assay for Inhibitors of Hepatitis C Virus (HCV) | Huh7.5.1 HCVcc-Cre infection, luciferase reporter, 44 h | Potency, µM (highest dose often 41.8 µM), for inactives: at the highest dose activity change, negative = inhibition, usual class: inhibitors | 3.4% of 340,000 active | AID 651820, 2012
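Luciferase read-out (15 sec integration) after a 15 min room-temperature substrate step quantifies HCVcc-Cre infection. Cells, 1,000 per well, had compound added 4 h post-plating, then virus at ~0.5 moi, and were cultured 44 h.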
The depositor's hits bear a star; [ ] = dose if it differs, or a comment. Compounds with a hit are over-represented: about 11% of the library has one in this group of screens. Calls follow the shape of the dose curve; as a rule, active = well fitted curve in the direction sought with a large enough effect; inconclusive = small, poorly fitted or top-dose-only effect, or another doubt; inactive = no such curve, though single readings can be large; an effect the other way counts as inactive or inconclusive. Unless noted, % is scaled to controls: 0 for no effect and ±100 for the full control effect; potency is read from the fitted curve at half-maximal effect.

How did CCOc1ccc(NC(=O)CSc2oc(-c3ccc(F)cc3)nc2S(=O)(=O)c2ccc(C)cc2)cc1 do in these assays?
AmpC inh detg: 5.4%

How did COc1ccc(CNc2nc3ccccc3n2CCN2CCCCC2)cc1 do in these assays?
Pf growth 96h: inconclusive; Pf growth 48h: -30.5%[5.75 µM]; AMA1-RON2 inh: 0.2%; AmpC inh detg: inconclusive; AmpC no deterg: 18.8%[2.29 µM]; HCV inhibitor: -19.9%

Results for CCCOc1ccc(CNC(=O)C2CCN(C(=O)c3sccc3-n3cccc3)CC2)cc1 ?
AmpC inh detg: 1.4%

What do the screens show for `S=C(N/N=C/c1ccc(Cl)cc1)N1CCOCC1`?
Pf growth 96h: 46.5%; Pf growth 48h: 53.9%; AMA1-RON2 inh: 7.8%; AmpC inh detg: -5.8%; AmpC no deterg: -27.3%; HCV inhibitor: 8.4%

Results for CCc1cccc(CC)c1NC(=S)NCCc1c(C)[nH]c2ccc(C)cc12 ?
Pf growth 96h: 10.4µM*; Pf growth 48h: inconclusive; AMA1-RON2 inh: 42.8%; AmpC inh detg: -9.2%; AmpC no deterg: -21.3%; HCV inhibitor: 22.4µM*

Results for Cc1ccccc1Cn1cc(S(=O)(=O)CC(=O)Nc2nccs2)c2ccccc21 ?
Pf growth 96h: -29.1%; Pf growth 48h: 11.7µM*; AMA1-RON2 inh: 26.6%; AmpC inh detg: 1.2%; AmpC no deterg: -46.4%; HCV inhibitor: inconclusive

How did COc1cccc(-c2nc(CS(=O)(=O)CC(=O)Nc3ccc(F)cc3F)c(C)o2)c1 do in these assays?
Pf growth 96h: 7.6%; Pf growth 48h: 7.7%; AMA1-RON2 inh: 13.6%; AmpC inh detg: -11.5%; AmpC no deterg: 33.5%; HCV inhibitor: 11.2µM*

Results for CC(=O)OC1N=C(c2ccccc2)c2ccccc2NC1=O (stereo unspecified) ?
Pf growth 96h: 14.7µM*; Pf growth 48h: -25.1%; AMA1-RON2 inh: 15.9%; AmpC inh detg: 4.6%; AmpC no deterg: -18.1%; HCV inhibitor: 16.8%

Results for O=C(OCc1ccc(C(=O)c2ccccc2)cc1)c1cccc(-c2nnc(-c3ccccc3)o2)c1 ?
Pf growth 96h: 167.4%; Pf growth 48h: 33.6%; AMA1-RON2 inh: 1.5%; AmpC inh detg: 6.1%; AmpC no deterg: -6.3%; HCV inhibitor: 14.1µM*

Results for Nc1nc(CSC(=S)N2CCOCC2)nc(Nc2ccccc2)n1 ?
Pf growth 96h: 12.5%; Pf growth 48h: 196.5%; AMA1-RON2 inh: -9.1%; AmpC inh detg: 4.5%; AmpC no deterg: -15.4%; HCV inhibitor: -4.4%

Results for COc1ccc(C(CNC(=O)c2oc3cc(C)c(Cl)cc3c2C)N2CCCCC2)cc1 (stereo unspecified) ?
Pf growth 96h: -5.3%; Pf growth 48h: 5.22µM*; AMA1-RON2 inh: 7.6%; AmpC inh detg: -0.5%; AmpC no deterg: -18.3%; HCV inhibitor: 6.1%

Results for FC(F)(F)c1ccc(Nc2nnnc3ccccc23)cc1 ?
Pf growth 96h: 1.47µM*; Pf growth 48h: 1.31µM*; AMA1-RON2 inh: 21.7%; AmpC inh detg: -0.3%; AmpC no deterg: -2.7%; HCV inhibitor: -11.9%

How did O=C1/C(=C/c2ccccc2)CCC1C1CCCC1 (stereo unspecified) do in these assays?
Pf growth 96h: 35.6%; Pf growth 48h: 41.7%; AMA1-RON2 inh: -21.7%; AmpC inh detg: -13.5%; AmpC no deterg: -12.2%; HCV inhibitor: 6.0%

How did COc1ccc(-n2nc3cc(C)c(NC(=O)COc4cccc(C)c4)cc3n2)cc1 do in these assays?
AmpC inh detg: 9.5%

What do the screens show for `O=C(Nc1ccc(Cl)c(C(F)(F)F)c1)N1CCCC(O)C1` (stereo unspecified)?
Pf growth 96h: 0.657µM*; Pf growth 48h: 22.2%; AMA1-RON2 inh: 1.9%; AmpC inh detg: -0.3%; AmpC no deterg: -11.5%; HCV inhibitor: -6.0%

How did O=S1(=O)N=C(N/N=C/c2cccs2)c2ccccc21 do in these assays?
Pf growth 96h: 13.1µM*; Pf growth 48h: inconclusive; AMA1-RON2 inh: 27.3%; AmpC inh detg: inconclusive; AmpC no deterg: -18.6%; HCV inhibitor: 1.1%
